Data on 9 molecules can be found in PubChem BioAssay (EPA / NIEHS).

The nature of assay [1]: CCTE_Shafer_MEA_acute_per_burst_spike_number_mean: CCTE's Neural Acute Assay for Average Number of Spikes Per Burst, Shafer Lab (AID 2284015).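 Note: hits are decreases in mean spikes per burst versus baseline.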 Put shortly: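 Read-out: percent change in mean spikes per burst, each well's post-exposure 40-min recording versus its own 40-min baseline. Rat cortical cultures, DIV 13 or 15, compounds 0.03-40 uM; DMSO is negative control, loss-of-signal fitting.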

The nature of assay [2]: CCTE_Shafer_MEA_acute_interburst_interval_mean: CCTE's Neural Acute Assay for Mean Interburst Interval, Shafer Lab (AID 2284016).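 Note: percent change of mean interburst interval versus each well's own pre-dose baseline; curves fitted for decrease in interburst interval relative to DMSO.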 A digest of the protocol: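 Rat cortical cultures, DIV 13/15; 20 min equilibration, 40 min baseline, compound 0.03-40 uM, 40 min re-recording, 37 C. Spikes detected at 8x rms noise (300-5000 Hz band-pass). Endpoint: % change in interburst interval, fitted in loss direction vs DMSO.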

Assay [3] can be described thus: CCTE_Shafer_MEA_acute_burst_percentage_mean: CCTE's Neural Acute Assay for Percentage of Spikes in a Burst, Shafer Lab (AID 2284017).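 For AC50: curve fitted for loss of signal so potency reflects decreased burst percentage.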 A digest of the protocol: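 Rat cortical cultures, DIV 13/15, 37 C. Spikes detected at 8x rms noise (300-5000 Hz band-pass). Burst spikes/total spikes averaged across electrodes per well; % change post- vs pre-treatment (40 min each), loss-of-signal fit vs DMSO.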

Assay [4] can be described thus: CCTE_Shafer_MEA_acute_burst_percentage_std: CCTE's Neural Acute Assay for Standard Deviation of Burst Percentage, Shafer Lab (AID 2284018).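 Note: fitted in the negative direction so actives lower burst percentage SD.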 A digest of the protocol:
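Primary rat cortical neurons on 16-electrode MEA wells were recorded 40 min at baseline (DIV 13 or 15), then 40 min after compound (0.03-40 uM), at 37 C. Well value is SD across electrodes of spikes-in-bursts/total spikes; endpoint is percent change, DMSO-referenced.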

A short description of assay [5]: CCTE_Shafer_MEA_acute_per_network_burst_spike_number_mean: CCTE's Neural Acute Assay for Average Number of Spikes in a Network Burst, Shafer Lab (AID 2284019).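 For AC50: curve fitted for loss of signal so actives reduce spikes per network burst.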 A digest of the protocol: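 Primary rat cortical neurons on 16-electrode MEA wells, DIV 13 or 15, 37 C; 40-min baseline then 40-min recording with compound (0.03-40 uM). Spikes per network burst (total spikes/number of bursts) expressed as percent change from baseline, DMSO reference.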

Assay [6] is described as follows: CCTE_Shafer_MEA_acute_per_network_burst_electrodes_number_mean: CCTE's Neural Acute Assay for Mean Number of Electrodes in a Network Burst, Shafer Lab (AID 2284021).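 Note: curves fitted for decreases only so hits reduce electrodes per burst.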 A digest of the protocol:
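Rat primary cortical neurons on 16-electrode MEA wells were recorded 40 min at baseline on DIV 13 or 15, then 40 min after compound (0.03-40 uM), at 37 C. Value is percent change per well, fitted in loss direction versus DMSO.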

Assay [7] in a line: CCTE_Shafer_MEA_acute_network_burst_percentage: CCTE's Neural Acute Assay for Percentage of Network Bursts, Shafer Lab (AID 2284022).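 Note: curves fitted for loss so actives lower network burst percentage.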 Put shortly:
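Primary rat cortical neurons on 16-electrode MEA wells, treated on DIV 13 or 15 with compound (0.03-40 uM); 40-min baseline and 40-min post-exposure recordings at 37 C. Value is percent change in spikes within network bursts versus baseline, DMSO negative control.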

Assay [8] can be described thus: CCTE_Shafer_MEA_acute_cross_correlation_area: CCTE's Neural Acute Assay for Area of Cross Correlation, Shafer Lab (AID 2284024).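 Note: area under pooled inter-electrode spike cross-correlation near zero lag as percent change from own baseline; curves fitted for loss of cross-correlation area so actives lower synchrony.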 Put shortly:
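Primary rat cortical neurons on 48-well MEA plates (16 electrodes/well) were recorded 40 min at baseline on DIV 13 or 15, then 40 min with compound (0.03-40 uM) at 37 C; cross-correlation area expressed as percent change from baseline.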

Assay [9] can be described thus: CCTE_Shafer_MEA_acute_cross_correlation_HWHM: CCTE's Neural Acute Assay for Cross Correlation at Half Width at Half Maximum, Shafer Lab (AID 2284026).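 For outcome: spontaneous network firing of rat primary cortical neurons on multiwell microelectrode arrays.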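 Note: percent change per well from pre-dose baseline in spike cross-correlogram half width; hits are a decrease in cross-correlogram half width relative to DMSO.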 Put shortly:
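Primary rat cortical neurons on 16-electrode MEA wells; 40-min baseline on DIV 13 or 15, then 40-min recording with compound (0.03-40 uM) at 37 C. HWHM of spike cross-correlogram expressed as percent change from baseline per well, DMSO reference.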

The nature of assay [10]: CCTE_Shafer_MEA_acute_synchrony_index: CCTE's Neural Acute Assay for Synchrony, Shafer Lab (AID 2284027).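 Note: network synchrony index of spontaneous spiking in primary rat cortical neurons on MEAs; fitted for loss of signal so actives lower synchrony relative to DMSO.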 A digest of the protocol:
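Spontaneous firing of mature rat cortical networks is captured extracellularly on microelectrode arrays at 37 C, with wells needing ≥10 active electrodes. Each compound (0.03-40 uM) is judged by the change in synchrony index from baseline over 40 min.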

The target in assay [11] is Estrogen receptor (Homo sapiens) (UniProt P03372). The assay is described as follows: CCTE_Deisenroth_AIME_384WELL_LUC_Active: CCTE's 384-well Estrogen Receptor Transactivation Assay with AIME metabolic competence (ERTA luciferase; metabolism positive), Deisenroth Lab (AID 2284030; active = hit-call score of the fitted dose curve at least 0.9, where 1 is the maximum). A digest of the protocol:
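Test chemicals (10-point series, 0.002 - 200 uM) were preincubated 2 hours with alginate-immobilized phenobarbital/beta-naphthoflavone-induced male Sprague Dawley rat liver S9; conditioned medium then went onto VM7Luc4E2 breast cells for 24 hour. Luciferase gain-of-signal fitted relative to 17beta-estradiol.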

The nature of assay [12]: CCTE_Shafer_MEA_dev_firing_rate_mean: CCTE's Neural Network Formation Assay for Mean Firing Rate, Shafer Lab (AID 2284031).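 Note: AUC of well mean spike rate recorded on DIV 5 7 9 and 12.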 A digest of the protocol:
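Developing rat cortical networks on MEA plates undergo 12-day compound exposure. Firing frequency, averaged across active electrodes, is integrated as area under the curve over four recording days, referenced to DMSO.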

The nature of assay [13]: CCTE_Shafer_MEA_dev_per_burst_spike_percent: CCTE's Neural Network Formation Assay for Percent of Spikes in a Burst, Shafer Lab (AID 2284032). Put shortly:
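Rat primary cortical neurons on 16-electrode MEA wells, dosed from plating day 0 for 12 days with renewal on DIV 5 and 9; spikes-in-bursts percentage averaged over bursting electrodes, collapsed as AUC across days 5, 7, 9, 12; loss direction versus DMSO.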

For assay [14], the target named is Estrogen receptor (Homo sapiens) (UniProt P03372). The assay is described as follows: CCTE_Deisenroth_AIME_384WELL_LUC_Inactive: CCTE's 384-well Estrogen Receptor Transactivation Assay without AIME metabolic competence (ERTA luciferase; metabolism negative), Deisenroth Lab (AID 2284038; active = hit-call score of the fitted dose curve at least 0.9, where 1 is the maximum;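 note: hits raise estrogen receptor luciferase signal so potencies reflect agonists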). A digest of the protocol: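 Chemicals (10-point series, 0.002 - 200 uM) were incubated 2 hours with alginate-water microsphere lids lacking S9, then the conditioned medium was transferred to VM7Luc4E2 breast cells for 24 hour. Luciferase induction was read by bioluminescence, fitted upward relative to 17beta-estradiol.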
Chain of Estrogen receptor (Homo sapiens) (P03372 whole entry, looked up): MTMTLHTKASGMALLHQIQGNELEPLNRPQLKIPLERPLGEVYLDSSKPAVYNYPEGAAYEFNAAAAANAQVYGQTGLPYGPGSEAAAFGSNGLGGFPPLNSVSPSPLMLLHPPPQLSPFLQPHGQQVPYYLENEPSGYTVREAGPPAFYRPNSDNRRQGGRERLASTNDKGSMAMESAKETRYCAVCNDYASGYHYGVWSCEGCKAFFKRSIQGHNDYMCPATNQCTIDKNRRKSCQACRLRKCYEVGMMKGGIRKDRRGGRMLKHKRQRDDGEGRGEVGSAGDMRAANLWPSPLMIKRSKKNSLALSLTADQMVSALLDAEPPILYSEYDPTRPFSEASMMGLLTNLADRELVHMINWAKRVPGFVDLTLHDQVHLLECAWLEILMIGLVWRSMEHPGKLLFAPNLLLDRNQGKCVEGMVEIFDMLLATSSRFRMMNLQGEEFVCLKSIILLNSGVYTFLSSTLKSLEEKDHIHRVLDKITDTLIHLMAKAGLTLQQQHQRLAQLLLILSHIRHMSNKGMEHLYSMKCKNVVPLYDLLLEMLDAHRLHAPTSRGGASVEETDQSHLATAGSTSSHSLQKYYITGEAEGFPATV

Assay [15] can be described thus: CCTE_Deisenroth_AIME_384WELL_CTox_Inactive: Cytotoxicity Assessment (CTOX) in CCTE's 384-well Estrogen Receptor Transactivation Assay without AIME metabolic competence (metabolism negative), Deisenroth Lab (AID 2284039; active = hit-call score of the fitted dose curve at least 0.9, where 1 is the maximum;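 note: cell viability via live-cell protease substrate cleaved to fluorescent probe; cells exposed 24 h to medium preincubated 2 h with alginate-water beads without S9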). A digest of the protocol:
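Metabolism-negative arm: chemicals (10-point, 0.002 - 200 uM) preincubated 2 h with alginate-water lids, medium moved onto VM7Luc4E2 cells for 24 h. Fluorescent live-cell protease readout; bidirectional curve fit.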

Assay [16] can be described thus: CCTE_Deisenroth_AIME_384WELL_CTox_Active: Cytotoxicity Assessment (CTOX) in CCTE's 384-well Estrogen Receptor Transactivation Assay with AIME metabolic competence (metabolism positive), Deisenroth Lab (AID 2284037; active = hit-call score of the fitted dose curve at least 0.9, where 1 is the maximum;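 note: chemicals first conditioned 2 h by alginate-bound induced rat liver S9 before cells; activity means signal loss indicating cell death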). Put shortly: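 VM7Luc4E2 breast cells received medium pre-incubated 2 h with chemical over alginate microspheres holding induced male Sprague Dawley rat liver S9; viability read 24 h later by protease-substrate fluorescence. Loss of signal, bidirectional fit, 0.002–200 uM.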

The structures appear in SMILES notation. Records with an inconclusive call do not appear. Activity calls are given as the source filed them. Rule for the calls, unless noted: active = hit-call score of the fitted dose curve at least 0.9, where 1 is the maximum; inactive = score below 0.9.

On to `CC(=O)C(C)=CC1C(C)=CCCC1(C)C` (configuration not stated), for which the molecule was called inactive in assay [1], in assay [2], in assay [4], in assay [5], in assay [6] and in assay [7]. Further, the molecule was classed as inactive in assay [8] and in assay [9]. The AC50 in assay [3] and in assay [10] was 20 µM (active) each time.
As for `C[Si]1(C)O[Si](C)(C)O[Si](C)(C)O[Si](C)(C)O1`, the molecule was called inactive in assay [1], in assay [2], in assay [3], in assay [4], in assay [5] and in assay [6]. The outcome in assay [7], in assay [8], in assay [9], in assay [10], in assay [11] and in assay [12] was inactive. In addition, the result in assay [13], in assay [14] and in assay [15] was inactive.
As to `Cc1ccc(C)c(O)c1C`, the molecule was called inactive in assay [1], in [2], in assay [5], in assay [6], in [7] and in [8]. The molecule was called inactive in assay [11], in [16], in assay [14] and in [15]. In addition, the AC50 in assay [3] was 32.4 µM (active); in assay [4] it was 29.3 µM (active); in [9], 33.9 µM (active); in assay [10], 31.6 µM (active).
Take `CCCCCCCCCCO`: the result in [1], in assay [2], in assay [4], in assay [5], in assay [6] and in [7] was inactive. Further, the molecule was called inactive in assay [8], in assay [11], in assay [16] and in assay [14]. The AC50 was 10.3 µM (active) in assay [3], 20 µM (active) in assay [9] and 20 µM (active) in assay [10].
For the molecule `CCOC(=O)C(C)(C)Oc1ccc(Cl)cc1`, the molecule was called inactive in [1], in assay [2], in assay [3], in assay [4], in assay [5] and in assay [6]. Also, the result in assay [7], in [8], in [9] and in assay [10] was inactive.
In the case of `O=C(O)CCCCC(=O)O`, the result in assay [1], in assay [2], in assay [3], in assay [4], in [5] and in [6] was inactive. Also, the result in assay [7], in assay [8], in [9] and in assay [10] was inactive.
With `c1cc(-c2ccncc2)ccn1`, the call in assay [1], in assay [2], in assay [3], in assay [4], in [5] and in assay [6] was inactive. The result in [7], in assay [8], in [9] and in [10] was inactive.
For the molecule `CNCc1cc(F)ccc1Oc1ccc(Cl)c(Cl)c1`, the AC50 in assay [1] was 31.5 µM (active); in [5] it was 32.6 µM (active); in [15], 19.8 µM (active). Besides, the molecule was classed as inactive in assay [2], in assay [3], in assay [4], in [6], in assay [7] and in assay [8]. In addition, the call in assay [9], in assay [10], in assay [11] and in assay [16] was inactive.
Take `FC(F)(F)C(F)(F)C(F)(F)C(F)(F)C(F)(F)C(F)(F)CCI`: the molecule was called inactive in assay [1], in [2], in assay [3], in assay [4], in [5] and in assay [6]. The result in assay [7], in assay [8], in [9], in assay [10], in assay [12] and in [13] was inactive.

A word on the AC50: it is the concentration at which the activity in the assay is half-maximal.
